Compound activity: PubChem, National Center for Advancing Translational Sciences (NCATS)
D2 ag-1: Beta-Arrestin HTS for Positive Allosteric Modulators of the Human D2 Dopamine Receptor: Agonists | 0.084% of 360,000 active | activation, % (concentration not given with the values) | DiscoveRx PathHunter D2 beta-arrestin, luminescence, 90 min; 100% = 57 uM dopamine signal | AID 624465, 2012; in the data active = activation above about 40%
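DiscoveRx PathHunter D2 beta-arrestin cells (2,100/well) attached overnight, then compound-stimulated 90 min at 37 C in HBSS/10 mM HEPES/0.1% Tween-20 buffer; beta-galactosidase complementation read by luminescence after 1 h at ambient temperature. Dopamine 57 uM final (EC100) as control.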
D2 antag: HTS Assay for Allosteric Antagonists of the Human D2 Dopamine Receptor: Primary Screen for Antagonists; D(2) dopamine receptor (Homo sapiens), P14416; HEK293 TREx D2 cells, calcium flux, dopamine EC80; inhibition, % at 10 µM; 2% of 340,000 active; in the data active = inhibition above about 30%; inactive = below that, where a call was filed; note: 0% is about no effect
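Read-out: kinetic calcium fluorescence (1 cycle/s) in inducible HEK293 T-REx D2 cells after an EC80 dopamine addition that followed 180 s compound preincubation. Loss of the dopamine response indicates antagonism.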
D2 PAM-1: HTS Assay for Positive Allosteric Modulators of the Human D2 Dopamine Receptor: Primary Screen for Potentiators; 0.34% of 340,000 active; D(2) dopamine receptor (Homo sapiens), P14416; HEK293 T-REx D2, calcium flux, EC20 dopamine potentiation; potentiation, % at 10 µM; AID 485347, 2010;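 active = potentiation over 3 SD above the plate norm, cut at about 30% in these data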; note: 0% is about no effect
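Tetracycline-induced Hek293 Trex D2 cells, force-coupled to calcium, loaded with no-wash calcium dye. Compound added with 180 s kinetic read for agonism, then EC20 dopamine and a further 180 s read for potentiation.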
D2 ag-2: HTS Assay for Allosteric Agonists of the Human D2 Dopamine Receptor: Primary Screen for Agonists; HEK293 T-REx D2 cells, calcium flux agonist mode; 0.53% of 340,000 active; D(2) dopamine receptor (Homo sapiens), P14416; AID 485358, 2010; activation, % at 2 µM;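 active = activation over 3 SD above normal in the single-dose calcium agonist read, cut at about 30% in these data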; note: 0% is about no effect
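HEK293 Trex D2 cells, tetracycline-induced, o/n 30 C 5% CO2; no-wash Ca dye, RT 30–90 min; 10-cycle baseline, 23 nl cpd added, kinetic Ca read 180 s; agonist hits = positive Ca response.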
D2 PAM-2: Beta-Arrestin HTS for Positive Allosteric Modulators of the Human D2 Dopamine Receptor: Potentiators | DiscoveRx D2 beta-arrestin cells, luminescence, 90 min; 100% = 57 uM dopamine signal | potentiation, % (concentration not given with the values) | 0.23% of 360,000 active; in the data active = potentiation above about 50%
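D2 cells co-treated with compound plus 50 nM dopamine (EC20) for 90 min at 37 deg C to detect potentiation. Beta-arrestin recruitment was read as enzyme-fragment luminescence after 1 h at ambient temperature. Full response was set by 57 uM dopamine.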
D3 ag: qHTS of D3 Dopamine Receptor Agonist: D3 Dopamine Receptor B-arrestin Agonist Confirmatory Assay; shares compounds with D2 ag-2; DiscoveRx D3 beta-arrestin cells, luminescence, 90 min; Potency, µM (series often up to 76.9 µM), for the others: top-dose activation, hits mostly activators; 4% of 2,300 active;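 note: potency is the fitted concentration of half-maximal effect; 100% = dopamine control response; nearly all actives have a fitted effect of over 70% in size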
Target sequence (P35462 whole entry, looked up): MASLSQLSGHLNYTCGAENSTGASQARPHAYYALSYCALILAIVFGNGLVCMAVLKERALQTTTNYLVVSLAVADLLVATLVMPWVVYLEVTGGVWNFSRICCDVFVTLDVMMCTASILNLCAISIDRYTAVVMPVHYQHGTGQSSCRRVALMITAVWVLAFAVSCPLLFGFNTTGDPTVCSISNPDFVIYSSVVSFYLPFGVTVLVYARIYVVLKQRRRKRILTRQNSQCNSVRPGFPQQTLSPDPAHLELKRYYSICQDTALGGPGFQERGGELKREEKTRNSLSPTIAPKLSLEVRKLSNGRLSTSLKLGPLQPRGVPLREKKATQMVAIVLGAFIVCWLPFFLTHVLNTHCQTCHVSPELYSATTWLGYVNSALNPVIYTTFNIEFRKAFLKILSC
D2 ag-3: qHTS of D3 Dopamine Receptor Agonist: D2 Dopamine Receptor B-arrestin Agonist Counterscreen; shares compounds with D2 ag-2; DiscoveRx PathHunter D2 beta-arrestin, luminescence, 90 min; response scale: percent relative to full dopamine signal; Potency, µM (titrated, usually from 76.9 µM), for the others: at the highest dose activation, usual class: activators; 5.9% of 2,300 active; AID 720507, 2013; note: potency is the fitted concentration of half-maximal effect; % of control where 0% means no effect; nearly all actives have a fitted effect of over 70% in size
Active calls of the source: *. Rows were chosen to be rich in hits. Some 2.4% of all compounds tested hit in one or more screens of this group. Unless noted, calls come from the whole dose curve; as a rule, active = well fitted activation curve with a large enough effect; inconclusive = small, poorly fitted or top-dose-only effect; inactive = flat fitted curve, though single readings scatter.

Screening Cc1cccc(NC(=O)C2CCCN(S(=O)(=O)c3c(C)n[nH]c3C)C2)c1 (stereo unspecified) returned D2 PAM-1 0 and D2 ag-2 0.
O=C1CN(S(=O)(=O)c2ccccc2)CC(=O)N1CCc1ccccc1 was read as D2 ag-1 -4, D2 antag -15, D2 PAM-1 14, D2 ag-2 1 and D2 PAM-2 -9.
COc1ccc(-c2onc(C)c2C)cc1S(=O)(=O)Nc1cc(Cl)ccc1C was read as D2 PAM-1 1 and D2 ag-2 0.
For CCN1C=CC2=C(C#N)C(N)C(C#N)(C#N)C(c3ccccc3C(F)(F)F)C2C1 (stereo unspecified) the results were D2 ag-1 -8, D2 antag 14, D2 PAM-1 14, D2 ag-2 3, D2 PAM-2 -13, D3 ag -1% and D2 ag-3 -3%.
COc1ccc(Cc2nnc(NC(=O)c3ccc(OC)c(OC)c3)s2)cc1OC was read as D2 ag-1 -4, D2 antag -3, D2 PAM-1 25, D2 ag-2 0 and D2 PAM-2 -5.
Screening CCC(=O)Nc1ccccc1-c1nc2ccccc2n(CC(=O)c2ccc(Cl)cc2)c1=O returned D2 PAM-1 -1.
Screening CCOC(=O)C(NCCc1ccccc1)(NC(=O)CC)C(F)(F)F (stereo unspecified) returned D2 ag-1 3, D2 antag -8, D2 PAM-1 -6, D2 ag-2 2, D2 PAM-2 6, D3 ag 0% and D2 ag-3 1%.
For Cc1ccc(S(=O)(=O)NCCC(=O)Nc2ccc(C)cc2C(=O)c2ccccc2)cc1 the results were D2 ag-1 -6, D2 antag 18, D2 PAM-1 -7, D2 ag-2 -1, D2 PAM-2 -1, D3 ag -4% and D2 ag-3 -5%.
`O=C(c1cc2ccccc2o1)N1CC=C(c2ccccc2)CC1` gave D2 ag-1 -20, D2 antag 46*, D2 PAM-1 -16, D2 ag-2 58*, D2 PAM-2 -12, D3 ag 12% and D2 ag-3 7%.
Screening O=C(OCCN1C(=O)c2cccc3c(N4CCOCC4)ccc(c23)C1=O)c1ccccc1Cl returned D2 ag-1 7, D2 PAM-1 -6, D2 PAM-2 10, D3 ag inconclusive and D2 ag-3 inconclusive.
CC(C)(C)c1ccc(OCC(=O)NNC(=O)C2CCCO2)cc1 (stereo unspecified) was read as D2 ag-1 -3, D2 antag 5, D2 PAM-1 -2, D2 ag-2 0 and D2 PAM-2 1.
`CCN(CC)C(=O)Cn1cc(C(=O)C(=O)N2CCN(Cc3ccccc3)CC2)c2ccccc21` gave D2 ag-1 -3, D2 antag 2, D2 PAM-1 -22, D2 ag-2 58*, D2 PAM-2 -9, D3 ag -15% and D2 ag-3 -7%.
COc1ccc(C2=NOC3(CC(=O)N(c4ccc(F)cc4)C3=O)C2)c(OC)c1 (stereo unspecified) was read as D2 ag-1 0, D2 antag 5, D2 PAM-1 -13, D2 ag-2 -1 and D2 PAM-2 0.
Cc1nn(-c2ccccc2)c2c1cc1c(=O)[nH]c(=O)nc-1n2-c1cccc(Cl)c1 was read as D2 PAM-1 0 and D2 ag-2 -1.
Cc1ccc(-c2[nH]ncc2CN2CCN(C(=O)c3cccs3)CC2)cc1C was read as D2 ag-1 6, D2 antag 66*, D2 PAM-1 -32, D2 ag-2 77*, D2 PAM-2 -15, D3 ag inconclusive and D2 ag-3 21%.
CCN1CCN(c2ccc(S(=O)(=O)N3CCOCC3)cc2NC(=O)c2ccc(C)cc2C)CC1 was read as D2 ag-1 4, D2 antag 9, D2 PAM-1 6, D2 ag-2 0, D2 PAM-2 1, D3 ag -2% and D2 ag-3 -3%.
Screening CN(Cc1ccccc1)c1nc2c(S(=O)(=O)c3cccc(Cl)c3)nnn2c2ccsc12 returned D2 PAM-1 5 and D2 ag-2 0.
For Cc1ccc(NC(=O)CN2C(=O)NC3(CCCC3)C2=O)c(Cl)c1 the results were D2 ag-1 -1, D2 antag -16, D2 PAM-1 15, D2 ag-2 -1 and D2 PAM-2 -4.
O=Cc1c(N2CCCCCC2)nc2ccccn2c1=O was read as D2 ag-1 4, D2 antag -7, D2 PAM-1 -16, D2 ag-2 56*, D2 PAM-2 -3, D3 ag -1% and D2 ag-3 1%.
COc1cc(C2c3c(-c4ccccc4O)n[nH]c3C(=O)N2Cc2ccco2)ccc1OCC(C)C (stereo unspecified) was read as D2 PAM-1 4 and D2 ag-2 0.
`COc1ccccc1NC(=O)N1c2ccccc2Sc2ccccc21` gave D2 PAM-1 7 and D2 ag-2 2.
For Cc1ccc(NC(=O)C2CCCN(c3cnccn3)C2)cc1Cl (stereo unspecified) the results were D2 PAM-1 -9 and D2 ag-2 -1.
`COc1cccc(C(=O)NNC(=S)NC2CCCCC2)c1` gave D2 ag-1 -8, D2 antag 31*, D2 PAM-1 -20, D2 ag-2 56*, D2 PAM-2 -29, D3 ag -4% and D2 ag-3 -5%.
Screening ONC(=Nc1ccc(Cl)cc1)c1ccc(Cl)cc1 returned D2 ag-1 0, D2 antag -3, D2 PAM-1 9, D2 ag-2 0 and D2 PAM-2 1.
